This is an account of results in PubChem BioAssay (NCATS).

Records with an inconclusive call do not appear. Values without a mark were called inactive. Calls of active or inactive are those of the source. Unless noted, the call rests on the fitted dose curve; in most records, active means well fitted curve in the direction sought with a large enough effect; inconclusive means small, poorly fitted or top-dose-only effect, or another doubt; inactive means no such curve, though single readings can be large; an effect the other way counts as inactive or inconclusive.

A short description of assay [1]: qHTS for Inhibitors of Plasmodium falciparum (DD2) proliferation (AID 504314).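 Further: parasite DNA measured by SYBR Green fluorescence after red cell lysis.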 The method in brief: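 Normalization used 0.29 uM artemisinin as full inhibition and DMSO as baseline. Parasitized erythrocytes were exposed to compounds for 72 h (37C, 5% CO2), then lysed with saponin/Triton buffer containing SYBR Green I.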
A general note: qHTS replaces the single test concentration by a dilution series.

Assay [2] can be described thus: qHTS for Inhibitors of Plasmodium falciparum (GB4) proliferation (AID 504315). Further: nearly all actives have a fitted effect of over 50% in size. The method in brief:
(§1)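 Parasite growth measured as SYBR Green DNA fluorescence (ex 485, em 535 nm) after overnight lysis following 72 h culture at 37 °C, 0.3% parasitemia, 2.5% hematocrit. Values normalized against DMSO and 0.29 uM artemisinin controls, with plate-stack correction.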

Assay [3] is described as follows: qHTS for Inhibitors of Plasmodium falciparum (7G8) proliferation (AID 504316). Further: series mostly up to about 6.7 µM; nearly all actives have a fitted effect of over 65% in size. Summed up:
as §1

The nature of assay [4]: qHTS for Inhibitors of Plasmodium falciparum (HB3) proliferation (AID 504318). Further: nearly all actives have a fitted effect of over 60% in size. Summed up: as §1
A short description of assay [5]: qHTS for Inhibitors of Plasmodium falciparum (CP250) proliferation (AID 504320). Summed up: as §1
Assay [6] addresses Atrial natriuretic peptide receptor 1 (Homo sapiens) (UniProt P16066). Put plainly: Natriuretic polypeptide receptor (hNpr1) antagonism - Pilot CMLD screen (AID 1347052; calls by dose curve;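 further: cGMP level read as GloSensor luciferase luminescence after agonist stimulation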; further: potency means the concentration at half of the fitted maximal effect).

Sequence of Atrial natriuretic peptide receptor 1 (Homo sapiens) (P16066 whole entry, looked up): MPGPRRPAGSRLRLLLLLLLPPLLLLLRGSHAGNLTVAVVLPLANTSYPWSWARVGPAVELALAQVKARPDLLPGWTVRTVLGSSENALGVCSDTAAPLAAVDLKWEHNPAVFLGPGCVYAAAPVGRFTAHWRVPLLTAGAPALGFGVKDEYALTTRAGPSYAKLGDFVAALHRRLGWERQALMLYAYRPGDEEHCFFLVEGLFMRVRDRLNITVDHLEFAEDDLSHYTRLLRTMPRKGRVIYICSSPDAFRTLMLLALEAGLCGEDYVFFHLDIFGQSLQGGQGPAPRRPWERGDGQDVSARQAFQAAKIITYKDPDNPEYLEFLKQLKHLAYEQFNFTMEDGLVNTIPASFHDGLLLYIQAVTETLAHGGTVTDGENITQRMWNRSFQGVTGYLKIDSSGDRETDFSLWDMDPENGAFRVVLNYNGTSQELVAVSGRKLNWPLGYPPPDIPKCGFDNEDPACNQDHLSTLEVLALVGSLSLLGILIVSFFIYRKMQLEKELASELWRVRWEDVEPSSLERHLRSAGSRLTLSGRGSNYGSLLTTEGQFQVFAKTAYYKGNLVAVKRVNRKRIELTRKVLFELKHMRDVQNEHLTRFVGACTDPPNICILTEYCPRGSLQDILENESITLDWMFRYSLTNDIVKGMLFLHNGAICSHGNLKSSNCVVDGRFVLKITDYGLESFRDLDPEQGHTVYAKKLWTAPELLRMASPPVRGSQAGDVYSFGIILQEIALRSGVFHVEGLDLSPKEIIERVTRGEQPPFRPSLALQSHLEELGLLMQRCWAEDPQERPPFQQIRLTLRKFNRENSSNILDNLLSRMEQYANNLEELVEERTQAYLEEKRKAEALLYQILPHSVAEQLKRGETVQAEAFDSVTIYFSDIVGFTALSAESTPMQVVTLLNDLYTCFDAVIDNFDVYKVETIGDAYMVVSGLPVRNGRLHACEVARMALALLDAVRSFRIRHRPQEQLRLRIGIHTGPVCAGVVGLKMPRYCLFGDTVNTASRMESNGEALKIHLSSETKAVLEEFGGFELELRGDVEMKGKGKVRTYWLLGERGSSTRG

For the molecule `COC(=O)NC(CCc1ccccc1)C(C(=O)OC)C(=O)OC` (stereo not given), the Potency entry in assay [1], in assay [2], in assay [3], in assay [4], in assay [5] and in assay [6] was “inactive” each time.
For `C#CCN1C(=O)[C@]2(OCCC=C[C@H]2C)c2ccccc21`, the Potency entry in assay [1], in assay [2], in assay [3], in assay [4], in assay [5] and in assay [6] was “inactive” throughout.
Turning to `CC(=O)OC[C@H]1O[C@H](CC=NO[C@@H](C)c2cc(-c3c(C)cc(C)cc3C)no2)C=C[C@@H]1OC(C)=O`, the Potency entry in assay [1], in assay [2], in assay [3], in assay [4], in assay [5] and in assay [6] was “inactive” in each case.
Turning to `CCC(C)CN1C(=O)NC(c2ccccc2)C(C(=O)OC)=C1C` (stereo not given), the Potency result in assay [1], in assay [2], in assay [3], in assay [4], in assay [5] and in assay [6] was “inactive” in each case.
`COc1cccc(O[C@H]2C=C[C@@H](c3ccccc3)O[C@H]2CO)c1`: the Potency entry in assay [1], in assay [2], in assay [3], in assay [4], in assay [5] and in assay [6] was “inactive” each time.
`CCN1C(=O)N[C@@H](CCc2ccccc2)[C@H](C(C)=O)[C@H]1C`: the Potency result in assay [1], in assay [2], in assay [3], in assay [4], in assay [5] and in assay [6] was “inactive” throughout.
Turning to `CCOC(=O)CN1C(=O)NC(CCc2ccccc2)C(C(C)=O)=C1C` (stereo not given), the Potency entry in assay [1], in assay [2], in assay [3], in assay [4], in assay [5] and in assay [6] was “inactive” in each case.
Take `COC(=O)C[C@H]1c2ccccc2[C@@H]2C(=C[C@@H](C)[C@H]3C(=O)N(c4ccccc4)C(=O)[C@H]32)N1C(=O)OC`: the Potency entry in assay [1], in assay [2], in assay [3], in assay [4], in assay [5] and in assay [6] was “inactive” each time.
For the molecule `C=C(CCN1C=C(C(C)=O)C(c2ccccc2)NC1=O)c1ccc(OC)cc1` (stereo not given), the Potency result in assay [1], in assay [2], in assay [3], in assay [4], in assay [5] and in assay [6] was “inactive” in each case.
`O=C1OC2(CCCCC2)CC2=C1[C@H]1O[C@](c3ccsc3)(Cc3c1ccc1ccccc31)O2`: the Potency result in assay [1], in assay [2], in assay [3], in assay [4], in assay [5] and in assay [6] was “inactive” throughout.
Turning to `CCCCCCC(=O)Cc1cc(OC)c(OC)cc1C=C(C(C)=O)C(=O)OC`, the Potency result in assay [1], in assay [2], in assay [3], in assay [4], in assay [5] and in assay [6] was “inactive” each time.
On to `O=C1NC[C@H](c2ccccc2)N1`, for which the Potency entry in assay [1], in assay [2], in assay [3], in assay [4], in assay [5] and in assay [6] was “inactive” in each case.
Take `CC(=O)OC[C@H]1O[C@H](CCON=C[C@@H](C)[C@H](OCc2ccccc2)C(C)C)C=C[C@@H]1OC(C)=O`: the Potency entry in assay [1], in assay [2], in assay [3], in assay [4], in assay [5] and in assay [6] was “inactive” throughout.
`COC(=O)CC1c2ccccc2C(Cc2ccc(OC)cc2)=C(C)N1C(=O)OC` (stereo not given): the Potency entry in assay [1], in assay [2], in assay [3], in assay [4], in assay [5] and in assay [6] was “inactive” each time.
Consider `COC(=O)C(C(C)=O)[C@@H](NC(=O)NCc1ccccc1)c1ccccc1` (stereo not given in full), for which the Potency entry in assay [1], in assay [2], in assay [3], in assay [4], in assay [5] and in assay [6] was “inactive” in each case.
For `COC(=O)[C@H]1O[C@@H](c2c(OC)c(OC)c(C)c(OC)c2OC)[C@H](C)[C@@H](O)[C@@H]1C`, the Potency result in assay [1], in assay [2], in assay [3], in assay [4], in assay [5] and in assay [6] was “inactive” throughout.
In the case of `C=CCN1C(=O)[C@@]2(CC(C)=CC[C@@H](C)O2)c2ccccc21`, the Potency result in assay [1], in assay [2], in assay [3], in assay [4], in assay [5] and in assay [6] was “inactive” in each case.
In the case of `O=C1[C@@H]2[C@H]3[C@H](O)[C@H](O)CC(=NOC[C@@H](O)COCc4ccco4)[C@H]3CC[C@H]2C(=O)N1C[C@@H]1CCCO1`, the Potency result in assay [1], in assay [2], in assay [3], in assay [4], in assay [5] and in assay [6] was “inactive” in each case.
As for `C=CCOC(=O)N[C@@H](CC(C)C)C(C(=O)OC)=C(C)NCc1ccccc1`, the Potency entry in assay [1], in assay [2], in assay [3], in assay [4], in assay [5] and in assay [6] was “inactive” each time.
As to `CC(C)=CCCC(C)=CCON=C1C[C@@H](O)[C@@H](O)[C@@H]2[C@H]3C(=O)N(c4cccc(Oc5ccccc5)c4)C(=O)[C@@H]3CC[C@H]12`, the Potency result in assay [1], in assay [2], in assay [3], in assay [4], in assay [5] and in assay [6] was “inactive” each time.
On to `C=CCOC(=O)[C@H](O)[C@@H](O)C(=O)OCC=C`, for which the Potency result in assay [1], in assay [2], in assay [3], in assay [4], in assay [5] and in assay [6] was “inactive” in each case.
On to `CC[C@@H](c1ccccc1)n1c(=O)n2n(c1=O)[C@H]1[C@H](O)[C@@H]3O[C@H]3C(=NOCc3ccccc3)[C@H]1CC2`, for which the Potency result in assay [1], in assay [2], in assay [3], in assay [4], in assay [5] and in assay [6] was “inactive” in each case.
On to `COC(=O)N[C@@H](c1ccco1)[C@]1(C(C)=O)CCCC1=O`, for which the Potency entry in assay [1], in assay [2], in assay [3], in assay [4], in assay [5] and in assay [6] was “inactive” in each case.
With `CC1(OC(=O)C2CCCC2)C(=O)C=C2C=C(c3ccsc3)N(c3cccc(C#N)c3)C=C2C1=O` (stereo not given), the Potency entry in assay [1], in assay [2], in assay [3], in assay [4] and in assay [5] was “inactive” in each case. Besides, the Potency in assay [6] was 2.66 µM (active).
Regarding `C=CCOC(=O)NC(c1ccc(F)c(F)c1)S(=O)(=O)c1ccc(Cl)cc1` (stereo not given), the Potency entry in assay [1], in assay [2], in assay [3], in assay [4], in assay [5] and in assay [6] was “inactive” in each case.
